Experiment [1] in a line: Nuclear factor erythroid 2-related factor 2/antioxidant responsive element (Nrf2/ARE) small molecule agonists: qHTS cell viability counter screen in human keratinocytes (AID 1919968; active means well fitted curve in the direction sought with a large enough effect in the repeat runs; an effect the other way counts as inactive or inconclusive; further: nearly all actives have a fitted effect of over 55% in size). In a few lines:
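Stably transfected HaCaT (KeratinoSens), 1,500/well. Test agents in DMSO were applied for 23 h, 37 C/5% CO2. CellTiter-Fluor was incubated 1 h before the fluorescence read.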
(In general: Quantitative high-throughput screening tests each substance at several concentrations.)

A short description of experiment [2]: Nuclear factor erythroid 2-related factor 2/antioxidant responsive element (Nrf2/ARE) small molecule agonists: luciferase reporter gene qHTS assay in human keratinocytes (AID 1919969). Further: nearly all actives have a fitted effect of over 35% in size. Further: potency means the concentration at half of the fitted maximal effect.
For experiment [3], the target named is Gonadotropin-releasing hormone receptor (Homo sapiens) (UniProt P30968). As to the kind of experiment: Human gonadotropin-releasing hormone receptor (GnRHR) small molecule agonists, calcium flux assay in GnRHR-HEK293 cells (AID 1920063). Further: nearly all actives have a fitted effect of over 35% in size. In a few lines:
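Stable human GnRHR HEK293 line. 18 h plating, then calcium dye for 1 h at 37 C. Agonist-mode compound addition from DMSO stocks; fluorescence monitored 3 min.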
In general terms: A change in cytosolic calcium serves as a functional read-out for many receptors and channels.

The target in experiment [4] is KiSS-1 receptor (Homo sapiens) (UniProt Q969F8). The experiment can be described thus: Human kisspeptin (KISS1R) small molecule agonists, calcium flux assay in KISS1R-HEK293 cells (AID 1920064; active means well fitted curve in the direction sought with a large enough effect in the repeat runs; an effect the other way counts as inactive or inconclusive). In a few lines: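 After overnight (18 h) culture at 37 C/5% CO2, human KISS1R-HEK293 cells received calcium dye for 1 h, then test compound; emission at 540 nm (excitation 480 nm) was tracked for 3 min.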
KiSS-1 receptor (Homo sapiens), sequence (Q969F8 whole entry, looked up): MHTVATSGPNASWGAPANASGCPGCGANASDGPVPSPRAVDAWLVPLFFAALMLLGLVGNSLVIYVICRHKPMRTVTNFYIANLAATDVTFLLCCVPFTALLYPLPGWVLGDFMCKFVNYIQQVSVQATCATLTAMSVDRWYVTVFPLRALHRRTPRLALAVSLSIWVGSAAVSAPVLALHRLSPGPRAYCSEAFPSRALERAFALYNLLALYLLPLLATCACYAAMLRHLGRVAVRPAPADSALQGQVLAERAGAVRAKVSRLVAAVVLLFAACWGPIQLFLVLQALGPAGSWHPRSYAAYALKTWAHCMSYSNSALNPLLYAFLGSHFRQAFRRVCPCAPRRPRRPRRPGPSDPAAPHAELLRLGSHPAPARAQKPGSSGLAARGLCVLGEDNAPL

Experiment [5] can be described thus: G protein-coupled receptor (GPCR) small molecule agonists, calcium flux assay: HEK293 wild type cell line counter screen (AID 1920065). The method in brief:
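Following 18 h incubation at 37 C/5% CO2, plates got calcium dye for 1 h; compounds, ATP or DMSO were then pinned in and fluorescence followed kinetically (480/540 nm).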

Experiment [6] can be described thus: p53 small molecule agonists, cell-based qHTS assay with human liver microsomes (AID 1963577).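 Further: p53 response element beta-lactamase reporter cells with liver microsomes plus NADPH.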 In a few lines: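 Metabolically competent format: test substances, human liver microsomes and NADPH (both 0.5 mg/mL final) incubated with p53RE-bla cells 16 h at 37 C. Beta-lactamase reporter signal then quantified by fluorescence.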
Experiment [7] in a line: p53 small molecule agonists, cell-based qHTS assay with rat liver microsomes (AID 1963578). In a few lines: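 Each plate received p53RE-bla cells, then compound, then rat liver microsomes and NADPH (both 0.5 mg/mL final). Plates were held 16 h at 37 C, and beta-lactamase activity was detected with LiveBLAzer over 2 h.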
Experiment [8] in a line: p53 small molecule agonists, cell-based qHTS assay with human liver microsomes: qHTS cell viability counter screen (AID 1963579). Further: nearly all actives have a fitted effect of over 45% in size. In a few lines:
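Tox21 library compounds, delivered from DMSO stocks, were tested on p53RE-bla cells together with 0.5 mg/mL human liver microsomes and 0.5 mg/mL NADPH (final) over 16 h at 37 C; CellTiter-Glo luminescence served as the cytotoxicity measure.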

The nature of experiment [9]: p53 small molecule agonists, cell-based qHTS assay with rat liver microsomes: qHTS cell viability counter screen (AID 1963580). Further: nearly all actives have a fitted effect of over 45% in size. In a few lines:
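After the beta-lactamase ratio was read, CellTiter-Glo was added to the same wells and luminescence measured at 30 min; cells had been treated 16 h at 37 C with compounds, rat liver microsomes and NADPH (0.5 mg/mL final each).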

Experiment [10] in a line: p53 small molecule agonists, cell-based qHTS assay: qHTS cell viability counter screen (AID 1963581). Further: nearly all actives have a fitted effect of over 45% in size. In a few lines:
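qHTS counter screen: 16 h compound exposure at 37 C of p53RE-bla HCT-116 cells (4,000 per well, seeded 5 h prior), cell viability by ATP luminescence.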

Experiment [11] in a line: p53 small molecule agonists, cell-based qHTS assay (AID 1963582; active means well fitted activation curve with a large enough effect in the signal ratio in the repeat runs, not every such curve was filed as active; the % refers to the signal ratio). The method in brief: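 Measured: fluorescence from cleaved LiveBLAzer substrate. System: p53RE-bla cells, 16 h compound treatment at 37 C, 2 h substrate step at room temperature.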
The nature of experiment [12]: cAMP Responsive Elements (CRE) small molecule agonists, cell-based qHTS assay (AID 1963590). The method in brief:
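Test agents in DMSO were incubated 3 h at 37 C/5% CO2 with CRE-bla HEK 293T cells seeded 18 h earlier; LiveBLAzer B/G FRET substrate was added and read after 2 h at room temperature.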

The nature of experiment [13]: cAMP Responsive Elements (CRE) small molecule antagonists, cell-based qHTS assay (AID 1963591; active means well fitted inhibition curve with a large enough effect in the signal ratio in the repeat runs, not every such curve was filed as active; the % refers to the signal ratio). The method in brief:
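Reporter line CRE-bla HEK 293T in dialyzed-FBS DMEM; cells preincubated 18 h, treated 3 h with compound plus NKH477 (0.25 uM final); LiveBLAzer FRET, 2 h RT.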

The target of experiment [14] is Beta-2 adrenergic receptor (Homo sapiens) (UniProt P07550). As to the kind of experiment: Adrenergic beta2 receptor (ADRB2) small molecule antagonists, cell-based qHTS assay (AID 1963592). Further: series mostly up to about 92 µM; nearly all actives have a fitted effect of over 50% in size. In a few lines: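 Assay format: CHO-ADRB2 cells, 18-20hr seeding at 37C/5% CO2, then compound plus 1nM isoproterenol agonist mix for 0.5hr RT. Homogeneous time-resolved fluorescence cAMP detection after 1hr, expressed as 665/615 nm ratio.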
Beta-2 adrenergic receptor (Homo sapiens), sequence (P07550 whole entry, looked up): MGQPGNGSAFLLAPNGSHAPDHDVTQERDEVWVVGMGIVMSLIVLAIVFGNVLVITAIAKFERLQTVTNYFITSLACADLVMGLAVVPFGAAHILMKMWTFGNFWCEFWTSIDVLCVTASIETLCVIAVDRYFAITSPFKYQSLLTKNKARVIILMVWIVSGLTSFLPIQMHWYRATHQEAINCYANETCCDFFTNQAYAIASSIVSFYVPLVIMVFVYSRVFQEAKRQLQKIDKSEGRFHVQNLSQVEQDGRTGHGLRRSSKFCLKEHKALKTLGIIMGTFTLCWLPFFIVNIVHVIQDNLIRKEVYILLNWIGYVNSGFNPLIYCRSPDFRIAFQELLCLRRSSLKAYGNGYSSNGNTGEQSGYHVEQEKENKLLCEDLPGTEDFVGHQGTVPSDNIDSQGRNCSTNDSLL

For experiment [15] the target is unchanged. The experiment can be described thus: Adrenergic beta2 receptor (ADRB2) small molecule agonists, cell-based qHTS assay (AID 1963593).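 Further: CHO cells stably overexpressing human ADRB2.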 In a few lines: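 CHO cells stably over-expressing ADRB2 were plated overnight at 37C, then dosed with compounds plus a stimulation mix containing 100uM IBMX and 25uM Ro-20-1724 for 0.5hr at room temperature. cAMP was measured by HTRF competition, 1hr.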

Experiment [16] addresses D(2) dopamine receptor (Homo sapiens) (UniProt P14416). As to the kind of experiment: Dopamine D2 receptor (DRD2) small molecule agonists, cell-based qHTS assay (AID 1963594). Further: nearly all actives have a fitted effect of over 35% in size. The method in brief:
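HEK293 cells stably expressing human DRD2, pre-treated with PDE inhibitor Ro20-1724 (0.1 mM final) and compound 10 min at room temperature, then stimulated with NKH477 (200nM […]) for 30 min. cAMP read by HTRF (665/620 nm).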

Experiment [17] shares this target. The experiment can be described thus: Dopamine D2 receptor (DRD2) small molecule antagonists, cell-based qHTS assay (AID 1963595; active means well fitted inhibition curve with a large enough effect in the signal ratio in the repeat runs, with a control signal flat; the % refers to the signal ratio). The method in brief: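 HTRF cAMP read-out at 665 and 620 nm emission (340 nm excitation). Antagonist mode: compounds were tested against 12 nM quinpirole in DRD2-HEK293 cells, with 200 nM NKH477 raising cAMP and 0.1 mM Ro20-1724 blocking its breakdown.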

The target of experiment [18] is 5-hydroxytryptamine receptor 2A (Homo sapiens) (UniProt P28223). The experiment can be described thus: 5-hydroxytryptamine receptor 2A (HTR2A) small molecule agonists, cell-based qHTS assay (AID 1963587). Further: nearly all actives have a fitted effect of over 30% in size. The method in brief: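 CHO cells stably expressing human HTR2A, plated 18 h, loaded with calcium dye 1 h at 37 C. Agonist mode: compounds added and intracellular calcium fluorescence recorded kinetically for 2 min at 1 sec intervals.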
5-hydroxytryptamine receptor 2A (Homo sapiens), sequence (P28223 whole entry, looked up): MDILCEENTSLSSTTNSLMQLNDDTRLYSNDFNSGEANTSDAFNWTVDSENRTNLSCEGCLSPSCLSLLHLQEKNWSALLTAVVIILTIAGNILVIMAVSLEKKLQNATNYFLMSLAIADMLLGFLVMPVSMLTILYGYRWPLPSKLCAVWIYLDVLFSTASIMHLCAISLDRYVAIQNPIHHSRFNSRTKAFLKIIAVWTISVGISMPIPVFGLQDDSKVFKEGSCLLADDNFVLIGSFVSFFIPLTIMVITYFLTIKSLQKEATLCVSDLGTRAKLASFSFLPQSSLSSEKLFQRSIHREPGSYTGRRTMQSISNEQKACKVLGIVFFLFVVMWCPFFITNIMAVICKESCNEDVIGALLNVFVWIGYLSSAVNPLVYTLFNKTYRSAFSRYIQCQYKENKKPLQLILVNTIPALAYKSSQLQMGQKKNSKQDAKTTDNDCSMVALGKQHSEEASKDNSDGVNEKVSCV

For experiment [19], the target named is Muscarinic acetylcholine receptor M1 (Homo sapiens) (UniProt P11229). As to the kind of experiment: Cholinergic receptor muscarinic 1 (CHRM1) small molecule antagonists, cell-based qHTS assay (AID 1963588). Further: nearly all actives have a fitted effect of over 40% in size. The method in brief:
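Compounds were tested at 15 concentrations in three independent runs. Dye-loaded CHRM1-CHO cells were exposed 5 min at room temperature before stimulation by acetylcholine added at 50nM. Intracellular calcium was read kinetically on FDSS for 3 min.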

SMILES strings stand for the structures. Records with an inconclusive call do not appear. Some compounds were tested as several samples or in several runs, with calls that do not always agree. Calls of active or inactive are those of the source. Unless noted, the call rests on the fitted dose curve.

Muscarinic acetylcholine receptor M1 (Homo sapiens), sequence (P11229 whole entry, looked up): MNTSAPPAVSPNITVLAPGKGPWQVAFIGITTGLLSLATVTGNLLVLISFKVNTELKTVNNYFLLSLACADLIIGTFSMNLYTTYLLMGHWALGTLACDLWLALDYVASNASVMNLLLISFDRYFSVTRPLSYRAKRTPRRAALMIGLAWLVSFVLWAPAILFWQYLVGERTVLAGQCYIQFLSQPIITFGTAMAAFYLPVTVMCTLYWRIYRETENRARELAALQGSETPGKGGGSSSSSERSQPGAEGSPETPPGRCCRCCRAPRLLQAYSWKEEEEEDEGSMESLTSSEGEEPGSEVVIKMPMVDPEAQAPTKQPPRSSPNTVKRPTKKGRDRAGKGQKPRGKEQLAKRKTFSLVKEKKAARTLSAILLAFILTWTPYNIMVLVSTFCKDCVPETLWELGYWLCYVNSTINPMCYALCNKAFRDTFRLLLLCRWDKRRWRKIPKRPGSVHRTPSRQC
D(2) dopamine receptor (Homo sapiens), sequence (P14416 whole entry, looked up): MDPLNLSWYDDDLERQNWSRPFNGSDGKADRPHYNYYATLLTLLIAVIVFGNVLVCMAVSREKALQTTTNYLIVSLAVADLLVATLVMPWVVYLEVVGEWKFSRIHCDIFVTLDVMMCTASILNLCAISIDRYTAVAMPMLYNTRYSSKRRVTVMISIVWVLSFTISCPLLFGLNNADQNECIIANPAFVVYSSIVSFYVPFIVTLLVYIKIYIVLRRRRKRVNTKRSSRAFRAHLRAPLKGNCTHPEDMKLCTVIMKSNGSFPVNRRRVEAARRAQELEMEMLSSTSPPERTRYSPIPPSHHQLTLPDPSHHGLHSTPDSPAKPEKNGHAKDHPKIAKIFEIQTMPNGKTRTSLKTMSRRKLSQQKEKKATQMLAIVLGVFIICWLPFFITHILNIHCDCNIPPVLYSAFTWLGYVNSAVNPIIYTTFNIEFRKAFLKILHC
Gonadotropin-releasing hormone receptor (Homo sapiens), sequence (P30968 whole entry, looked up): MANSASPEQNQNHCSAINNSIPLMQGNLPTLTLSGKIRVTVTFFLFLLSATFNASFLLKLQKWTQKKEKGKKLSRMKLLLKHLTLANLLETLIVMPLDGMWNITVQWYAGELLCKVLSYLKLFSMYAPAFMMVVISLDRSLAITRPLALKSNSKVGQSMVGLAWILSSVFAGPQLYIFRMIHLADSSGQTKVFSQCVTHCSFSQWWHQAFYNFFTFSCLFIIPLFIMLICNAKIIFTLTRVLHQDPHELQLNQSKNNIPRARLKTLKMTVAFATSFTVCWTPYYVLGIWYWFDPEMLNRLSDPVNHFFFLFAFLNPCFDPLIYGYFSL

Consider `CCOc1ccc(NC(C)=O)cc1`, for which the Potency entry in experiment [1], in experiment [2], in experiment [3], in [4], in [5] and in experiment [6] was “inactive” in each case. In addition, the Potency entry in experiment [7], in [8], in [9], in experiment [10], in [11] and in experiment [12] was “inactive” in each case. For the same compound, the Potency entry in [13], in [14], in experiment [15], in [16] and in experiment [17] was “inactive” throughout.

For `CCOC(=O)C(C)(C)Oc1ccc(Cl)cc1`, the Potency entry in [1], in experiment [2], in experiment [3], in experiment [4], in [5] and in experiment [6] was “inactive” each time. Further, the Potency entry in experiment [7], in [8], in experiment [9], in [10], in experiment [11] and in [12] was “inactive” in each case. Also, the Potency entry in experiment [13], in experiment [14], in experiment [15], in experiment [16] and in experiment [17] was “inactive” in each case.

Turning to `OC(Cn1cncn1)(Cn1cncn1)c1ccc(F)cc1F`, the Potency result in experiment [1], in [2], in experiment [3], in [4], in experiment [5] and in experiment [6] was “inactive” throughout. For the same compound, the Potency result in experiment [7], in experiment [8], in [9], in experiment [10], in [11] and in experiment [12] was “inactive” each time. The Potency entry in [13], in experiment [14], in [15], in [16] and in [17] was “inactive” throughout.

On to `NC(CO)(CO)CO`, for which the Potency entry in experiment [1], in [2], in experiment [3], in experiment [4], in experiment [5] and in experiment [6] was “inactive” in each case. In addition, the Potency result in [7], in experiment [8], in experiment [9], in [10], in [11] and in [12] was “inactive” throughout. Further, the Potency result in experiment [13], in experiment [14], in experiment [15], in experiment [16] and in experiment [17] was “inactive” in each case.

Consider `C=C(C)C(=O)OCC(C)C`, for which the Potency result in [1], in experiment [2], in experiment [3], in experiment [4], in [5] and in [6] was “inactive” each time. Further, the Potency entry in [7], in experiment [8], in experiment [9], in experiment [10], in experiment [11] and in experiment [18] was “inactive” throughout. Further, the Potency entry in experiment [19], in experiment [12], in [14], in experiment [15], in experiment [16] and in [17] was “inactive” each time.

As to `Cc1cnc(NC(=O)C2=C(O)c3ccccc3S(=O)(=O)N2C)s1`, the Potency entry in experiment [1], in experiment [2], in experiment [3], in experiment [4], in [5] and in [6] was “inactive” throughout. Besides, the Potency entry in [7], in experiment [8], in experiment [9], in [10], in experiment [11] and in [12] was “inactive” throughout. Further, the Potency entry in experiment [13], in experiment [14], in [15], in [16] and in experiment [17] was “inactive” throughout.

In the case of `CC(C)(C#N)c1cc(Cn2cncn2)cc(C(C)(C)C#N)c1`, the Potency entry in [1], in experiment [2], in experiment [3], in [4], in experiment [5] and in experiment [6] was “inactive” throughout. For the same compound, the Potency entry in experiment [7], in experiment [8], in experiment [9], in experiment [10], in [11] and in experiment [12] was “inactive” each time. Moreover, the Potency result in experiment [13], in experiment [14], in experiment [15], in [16] and in experiment [17] was “inactive” throughout.

Consider `CCCCOC(=O)COc1ccc(Cl)cc1Cl`, for which the Potency entry in [1], in experiment [3], in [4], in experiment [5], in experiment [6] and in [7] was “inactive” throughout. Further, the Potency result in experiment [8], in [9], in experiment [10], in experiment [11], in [18] and in experiment [19] was “inactive” each time. Further, the Potency entry in experiment [12], in [13], in experiment [15], in experiment [16] and in [17] was “inactive” throughout. For the same compound, in experiment [2], the Potency was 69.4 µM (active) and inactive.

These data come from PubChem BioAssay (Tox21).
